Inconclusive results are not listed. Entries that show only a call come without a potency. Calls of active or inactive are those of the source. Calls come from the whole dose curve.
Test: qHTS for Inhibitors of Cell Surface uPA Generation: Wild-type Protective Antigen (WT-PrAg) Counterscreen for Cherry-picked Compounds

Structure (SMILES)	Potency
O=c1[nH]c(=O)n(-c2ccc(Cl)cc2)c(O)c1C=Nc1ccc(S(=O)(=O)Nc2nccs2)cc1	inactive
CCCCNc1c(-c2ccc(-c3cccc(Cl)c3)cc2)nc2ccccn12	inactive
Cc1cc(C(=O)NP(=O)(N2CCOCC2)N2CCOCC2)c(C)n1C1CC1	inactive
O=c1ccc(S(=O)(=O)N2CCCC2)c[nH]1	inactive
CC(C)(C)NC(=O)C(c1cccs1)N(C(=O)c1csnn1)c1ccccc1F (centres undefined)	inactive
OCC1CCCCN1CC(O)COC(c1ccc(F)cc1)c1ccc(F)cc1 (centres undefined)	inactive
O=C(C[n+]1ccccc1)Nc1ccccc1C(F)(F)F	inactive
C#CCN1C=C(C(=O)OCC)C(C)NS1(=O)=O (centres undefined)	inactive
CCN(C1CCS(=O)(=O)C1)S(=O)(=O)c1ccc2ccccc2c1 (centres undefined)	inactive
O=C(CNS(=O)(=O)c1ccc(F)cc1)Nc1ccccc1	inactive
COc1cc(CN2CCNC(=O)C2CC(=O)NCCCC2CCCC2)cc(OC)c1 (centres undefined)	inactive
O=C(CN1CCN(Cc2ccc(Cl)cc2)C1=O)NCc1cccs1	inactive
CCCCn1c(-c2cccnc2)nc2cc3[nH]c(=O)c(C(C)C)nc3cc21	inactive
CC1=CC(C)C(C[N+]2(C)CCCCC2)C(C)C1 (centres undefined)	inactive
COc1cc2oc(=O)ccc2cc1[C@H](O)[C@@H](O)C(C)(C)O	inactive
COc1ccc(C[C@@H]2OC3(C=CC(=O)C=C3)O[C@H]2Cc2ccc(OC)cc2)cc1	inactive
CC(C)(C)OC(=O)NCCCCCNC(=O)c1[nH]cnc1C(=O)Nc1ccc(Cl)cc1	inactive
CC(NC(=O)C1CCC(C(=O)NC(C)c2ccccc2)CC1)c1ccccc1 (centres undefined)	inactive
O=C(c1cccc(F)c1)N1CCN(Cc2cccc(Br)c2)CC1	inactive
